Screening results: PubChem, National Center for Advancing Translational Sciences (NCATS)
DT40 TDP1 CPT: DT40-hTDP1 cell growth loss with CPT; chicken DT40 Tdp1-/-;hTDP1 cells + 20 nM CPT, ATP luminescence, 48 h; Potency, µM (titrated, usually from 46.2 µM), for inactives: at the highest dose activity change, negative = growth inhibition, hits mostly inhibitors; actives 12% (n = 420,000); AID 686979; note: potency is the fitted concentration of half-maximal effect; nearly all actives have a fitted effect of over 55% in size
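Chicken DT40 Tdp1-/- cells stably complemented with human TDP1 were seeded at 400 cells/well in medium containing 20 nM camptothecin, exposed to pin-transferred compounds, and grown at 37 °C for at least 48 hr. Viability was read as ATP luminescence.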
TDP1 cell noCPT: qHTS for Inhibitors of human tyrosyl-DNA phosphodiesterase 1 (TDP1): qHTS in cells in absence of CPT; DT40 Tdp1-/- hTDP1 cells, no CPT, ATP luminescence, 48 h; Potency, µM (series often up to 46.2 µM), inactives show at the highest dose activity change, negative = growth inhibition, usual class: inhibitors; actives 15% (n = 420,000); note: potency is the fitted concentration of half-maximal effect; nearly all actives have a fitted effect of over 55% in size
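Readout: luminescence from CellTiter-Glo after 30 min in the dark at RT. Cells: DT40 Tdp1-/- with stable hTDP1, 400/well. Exposure: compounds alone, ≥48 hr, 37 °C.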
HT1080NT lethal: kills 2HG-producing HT-1080-NT fibrosarcoma cells; Potency, µM (series often up to 46.1 µM), without a hit: top-dose activity, negative = less viability, hits mostly cytotoxic; HT-1080-NT fibrosarcoma viability, CellTiter-Glo ATP luminescence, 48 h; actives 1.6% (n = 360,000);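 note: NT is the 2HG producing partner of a matched IDH1 knockdown line; potency is the fitted concentration of half-maximal effect; 0% = DMSO-treated cells and -100% = media-only wells without cells; nearly all actives have a fitted effect of over 55% in size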
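HT-1080-NT; 750 cells/well; 5% FBS RPMI; 48 h compound, 37 degrees C; CellTiter-Glo luminescence; curve fitting and curve-class assignment.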
IL-1B inflam inh: inflammasome signaling inhibition, IL-1 beta readout. THP-1 LPS/ATP IL-1B secretion, AlphaLISA, 16 h; stronger effect = lower value. activity change, % at 57.5 µM. actives 4.7% (n = 360,000); in the data active = activity change below about -50%; inconclusive = mostly about -30% to -49%
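Secreted IL-1B measured by AlphaLISA bead assay after 16 h compound exposure of THP-1 cells; compounds (final up to 57.5 uM) added 1 h before LPS (250 ng/mL) and ATP (1.25 mM) stimulation; lower signal means less secretion.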
HT1080 IDH1KD tx: toxicity to HT-1080 IDH1 knockdown cells (counter line). HT-1080 IDH1 knockdown viability, ATP luminescence, 48 h. Potency, µM (titrated, usually from 46.1 µM), for the others: at the top dose activity, negative = toxicity, usual class: cytotoxic. actives 2% (n = 360,000). AID 686971;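 note: potency is the fitted concentration of half-maximal effect; 0% = DMSO wells and -100% = cell-free medium wells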
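In this qHTS, HT-1080 cells depleted of IDH1 are exposed for 48 h at 37 °C to compound titrations. Toxicity is scored from CellTiter-Glo luminescence, with DMSO as full viability and medium alone as none.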
* marks the source's active call; other numbers are inactive results; i = inactive; ? = inconclusive; / = no result given; [ ] = another dose, or the depositor's remark. Compounds with a hit are over-represented: about 19% of the library has one in this group of screens. Unless noted, calls come from the whole dose curve; as a rule, active = well fitted curve in the direction sought with a large enough effect; inconclusive = small, poorly fitted or top-dose-only effect, or another doubt; inactive = no such curve, though single readings can be large; an effect the other way counts as inactive or inconclusive. Unless noted, % is set by controls: 0 for no effect and ±100 for the full control effect.

SMILES | DT40 TDP1 CPT | TDP1 cell noCPT | HT1080NT lethal | IL-1B inflam inh | HT1080 IDH1KD tx
CC(=O)Nc1ccccc1OCc1cc(=O)n2c(C)csc2n1 | -17.1% | ? | / | / | /
COc1ccccc1NC(=O)c1cc(Sc2nncn2C)nc2ccccc12 | -13.4% | -11.7% | -3.4% | -10.7 | -0.9%
COc1ccc(Nc2cc(C(=O)NCCCN3CCOCC3)c3ccccc3n2)c(OC)c1 | -3.7% | -24.5% | -10.7% | -2.2 | -6.2%
CCOC(=O)c1ccc(CN(Cc2ccc(F)cc2)S(=O)(=O)c2cc(C(=O)Nc3cccc(C(F)(F)F)c3)ccc2F)cc1 | 13µM* | 23.1µM* | / | / | /
COc1ccc(NC(=O)C(=O)NCCC2CCCCN2S(=O)(=O)c2ccccc2)cc1 (stereo not given) | 4.11µM* | 2.91µM* | ? | -1.5 | 13µM*
COCCNC(=O)C(=O)Nc1ccc2c(c1)N(S(=O)(=O)c1cccs1)CCC2 | 1.84µM* | 1.46µM* | ? | 22.5 | 6.51µM*
CN(Cc1c(C(=O)N/N=C/c2c(F)cccc2Cl)nnn1-c1nonc1N)C1CCCCC1 | -6.8% | -3.4% | -4.1% | -14.0 | -0.8%
CCC(=O)N(CC)C1=C(O)c2ccccc2C(=O)C1=O | 4.61µM* | 8.2µM* | -13.7% | 0.0 | ?
O=C(Cc1ccccc1[N+](=O)[O-])NCc1ccco1 | 6.2% | 1.0% | 2.4% | 19.1 | -3.6%
O=C1CCN(c2ccccc2)N1 | 29.1µM* | -50.4% | 0.0% | 1.3 | -1.3%
Cc1ccccc1CSCC(=O)c1c(N)n(CC(C)C)c(=O)n(C)c1=O | ? | 23.1µM* | -0.3% | -6.9 | -0.9%[9.24 µM]
Cc1cccc(CN2CCc3nnc(C(C)NC(=O)C4CCOCC4)n3CC2)c1 (stereo not given) | 14.0% | 0.2% | / | / | /
O=C(COc1ccc(Br)cc1CNCCc1ccccc1)NCc1ccccc1 | 11.6µM* | 7.31µM* | 20.6µM* | ? | ?
Cn1c(=O)oc2cc(S(=O)(=O)NCCC(=O)N3CCN(c4ccccc4)CC3)ccc21 | ? | -15.1% | 3.2% | -11.1 | 12.3%
CC1(c2nnc(-c3cccc(Cl)c3)o2)CC(c2ccc(F)cc2)=NO1 (stereo not given) | -21.9% | -19.8% | -8.4% | 0.0 | -5.6%
CCOc1ncccc1C(=O)OCCCC(=O)c1ccc(Br)cc1 | 2.3% | ? | -6.5% | -13.7 | 9.9%
Cc1csc2nc(O)c(C(=O)NCCCc3ccccc3)c(=O)n12 | 14.6µM* | 14.6µM* | -3.8% | 7.6 | 10.5%
CC(C)(C)NC(=O)CCN(/N=C/c1ccncc1)C1=NS(=O)(=O)c2ccccc21 | -8.1% | -10.0% | -0.1% | 10.7 | 6.3%
O=C(c1cc([N+](=O)[O-])ccc1N1CCCCC1)N1CCc2ccccc21 | 14.6µM* | 4.61µM* | ? | -3.7 | 2.31µM*
Cc1ccc(C)c(NC(=O)C[n+]2ccccc2)c1 | 23.8% | 7.8% | 0.3% | -6.5 | -0.6%
CC(/C=N/NC(=O)c1cc(-c2ccc(C)o2)[nH]n1)=C\c1ccccc1 | 14.6µM* | 16.4µM* | -13.1% | -3.5 | -4.9%
Cc1nc2ccccn2c1C(=O)N=Nc1c(O)[nH]c2ccccc12 | 27.6% | -20.0% | 22.4% | -2.3 | 18.4%
Cc1c(Cl)cccc1NC(=O)CSc1nnnn1C | 6.0% | ? | 2.2% | 0.0 | 3.7%
Cc1nc2cc(-c3ccc(Cl)cc3)nn2c(C)c1CCC(=O)N1CCN(c2ccccc2)CC1 | -10.9% | -1.2% | / | / | /
COc1ccc(CN2CCN(C(=O)CCC(=O)Nc3nnc(C4CCCCC4)s3)CC2)cc1F | 16.4µM* | ? | -17.4% | -21.8 | -11.6%
SMILES | DT40 TDP1 CPT | TDP1 cell noCPT | HT1080NT lethal | IL-1B inflam inh | HT1080 IDH1KD tx
CCN(C(=O)N(CC)c1ccccc1)c1ccccc1 | -14.1% | ? | ? | 17.0 | 8.8%
O=C(c1cc(-c2cccnc2)nc2ccc(Br)cc12)N1CCN(c2ncccn2)CC1 | ? | 18.4µM* | -6.0% | -5.6 | -7.3%
CCOC(=O)N1CCN(C(=O)c2ccc(Cn3c(=S)[nH]c4cc5c(cc4c3=O)OCO5)cc2)CC1 | 23.1µM* | 16.4µM* | -6.3% | -9.4 | -8.9%
COc1ccc(Nc2cc(C(=O)NCCCN3CCN(C)CC3)c3ccccc3n2)cc1OC | -14.6% | -18.2% | -2.0% | ? | -2.0%
O=C(NCC(c1cccnc1)N1CCN(c2ccc(F)cc2)CC1)c1ccco1 (stereo not given) | ? | 16.4µM* | -3.7% | 30.4 | 1.1%
COc1cccc(/C=C/C(=O)c2ccc[nH]2)c1 | ? | ? | -6.3% | -93.1* | -3.8%
O=C(CCCCn1c(=O)c2ccccc2n(CC(=O)Nc2ccc(F)cc2F)c1=O)NCCc1ccccc1 | -12.2% | -22.6% | / | / | /
CC1CCc2nc(-c3cc4ccc(O)cc4oc3=O)sc2C1 (stereo not given) | -8.5% | ? | / | / | /
COc1ccccc1/C=C/c1nc2ccccc2n1C(C)C | 18.4µM* | 20.6µM* | / | / | /
Cc1ccccc1Nc1cc(C(=O)NC2CCC(C)CC2)c2ccccc2n1 (stereo not given) | 16.4µM* | 11.6µM* | / | / | /
CCc1ccc(/C=C2\SC(=S)N(CCC(=O)N3CCN(C)CC3)C2=O)cc1 | -21.0% | ? | -3.6% | -6.7 | 0.8%
